Experiment [1] deals with DLD1. Nature of the experiment: cell viability (CellTiter-Glo) relative to plate median (fraction of plate median); higher = more viable cells. The settings on record: 5 µM; treatment time 24 h; reporter: 7TFP. Put shortly: (§1)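 Colorectal cancer cell lines stably carrying lentiviral TCF/Wnt firefly luciferase reporters (7TFP or TCF4/Wnt) were plated in 384-well plates and, 24 h later, given library compounds at a final 5 µM for 24 h. Firefly luciferase or CellTiterGlo luminescence was read on parallel plates with a Tecan F500 reader. Each well's signal was normalised to the plate median in webcellHTS2 (additive, without log transformation). Values are the mean of two independent replicates.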
A general note: ATP-based viability assays read luminescence as a measure of living cells.

In a further experiment the test system is HCT116. Described as above. The settings on record: 5 µM; treatment time 24 h; reporter: TCF4/Wnt. Put shortly:
as §1

Experiment [2] deals with SW480. The experiment is described as above. The settings on record: 5 µM; treatment time 24 h; reporter: 7TFP. Put shortly:
as §1

Experiment [3] has as its system DLD1. Nature of the experiment: TCF/Wnt firefly luciferase reporter signal relative to plate median (fraction of plate median); higher = higher Wnt reporter signal. The settings on record: 5 µM; treatment time 24 h; reporter: 7TFP. Put shortly:
as §1
In general terms: In a reporter assay the amount or activity of a reporter protein is the signal.

The test system of experiment [4] is SW480. Described as above. The settings on record: 5 µM; treatment time 24 h; reporter: 7TFP. Put shortly: as §1

± gives the standard deviation of the averaged measurements.

For `NC[C@@H]1O[C@H](O[C@H]2[C@@H](O)[C@H](O[C@@H]3[C@@H](O)[C@H](N)C[C@H](N)[C@H]3O[C@H]3O[C@H](CO)[C@@H](O)[C@H](O)[C@H]3N)O[C@@H]2CO)[C@H](N)[C@@H](O)[C@@H]1O`, the cell viability stood at 1.1 ± 0.035 in the experiment on DLD1 [1], 0.975 ± 0.064 in the experiment with HCT116 and 1.065 ± 0.0071 with SW480 [2]. Besides, the “TCF/Wnt firefly luciferase reporter signal” value with DLD1 [3] amounted to 0.901 ± 0.043; with SW480 [4] it was 0.995 ± 0.11.
Take `COc1ccc(C(C)=O)c(OC)c1`: the cell viability in the experiment with DLD1 [1] was 0.971 ± 0.056; with HCT116, 0.963 ± 0.15; with SW480 [2] it was 0.9765 ± 0.00071. The “TCF/Wnt firefly luciferase reporter signal” value is 0.864 ± 0.044 with DLD1 [3] and 1.03 ± 0.16 in the experiment with SW480 [4].
For `CC1CCc2cc(F)cc3c(=O)c(C(=O)O)cn1c23` (stereo not given) the same measures were 1.05 ± 0.071, 1.05 ± 0.15, 0.972 ± 0.013, 0.953 ± 0.039 and 1.07 ± 0.014.
For `CN1CCC[C@@H]1Cc1c[nH]c2ccc(CCS(=O)(=O)c3ccccc3)cc12` the same measures were 0.943 ± 0.028, 1.05 ± 0.12, 0.956 ± 0.023, 0.945 ± 0.18 and 1.04 ± 0.063.
For `CC(=O)OC1CCC2(O)CC1(C)CCC1C2CC1(C)C` (stereo not given), in that order: 1.03 ± 0.014, 1.06 ± 0.05, 1.05, 0.9135 ± 0.0064 and 0.933 ± 0.057.
Take `COc1cc(N)c(Cl)cc1C(=O)NC1CCN(Cc2ccccc2)CC1`: the cell viability in the experiment on DLD1 [1] came out at 0.971 ± 0.026; in the experiment on HCT116, 0.883 ± 0.041; in the experiment with SW480 [2], 0.975 ± 0.0071. Besides, the “TCF/Wnt firefly luciferase reporter signal” value in the experiment on DLD1 [3] is 0.8815 ± 0.0021; with SW480 [4], 0.998 ± 0.017.
For `CN(C)CCOc1ccc(/C(=C(/CCCl)c2ccccc2)c2ccccc2)cc1` the same measures were 0.947 ± 0.034, 1.02 ± 0.062, 0.977 ± 0.047, 0.962 ± 0.12 and 1.05 ± 0.073.
For `NS(=O)(=O)c1cc2c(cc1Cl)NC(C1CC3C=CC1C3)NS2(=O)=O` (stereo not given) the same measures were 0.973 ± 0.052, 0.962 ± 0.0071, 0.983 ± 0.0042, 1.1 ± 0.035 and 0.879 ± 0.04.
For `CCOc1ccc(C(=O)c2ccc(OC)c(O)c2O)cc1`, in that order: 1.01 ± 0.052, 1.07 ± 0.028, 1 ± 0.038, 0.966 ± 0.025 and 1.03 ± 0.021.
Consider `COc1cc(O)c2c(=O)cc(C)oc2c1CC=C(C)C`, for which the cell viability in the experiment with DLD1 [1] is 1.04 ± 0.057; in the experiment on HCT116 it was 1.06 ± 0.078; in the experiment with SW480 [2] it was 1.04 ± 0.035. Also, the figures for the “TCF/Wnt firefly luciferase reporter signal” value with DLD1 [3] and with SW480 [4] were 0.91 ± 0.04 and 0.991 ± 0.15, respectively.
For `COc1cc([C@@H]2c3cc4c(cc3[C@@H](O[C@@H]3O[C@@H]5CO[C@@H](c6cccs6)O[C@H]5[C@H](O)[C@H]3O)[C@H]3COC(=O)[C@H]23)OCO4)cc(OC)c1O`, in that order: 0.946 ± 0.047, 0.747 ± 0.0014, 0.952 ± 0.14, 0.738 ± 0.032 and 0.868.
For `COc1ccc(-c2cc(=O)c3c(OC)c(OC)c(OC)cc3o2)cc1OC`, in that order: 1.01 ± 0.022, 1.055 ± 0.0071, 1.015 ± 0.0071, 1.07 ± 0.13 and 1.15 ± 0.16.
On to `O=C(O)c1ccccc1C(=O)Nc1ccc(S(=O)(=O)Nc2nccs2)cc1`, for which the cell viability is 1.05 ± 0.08 in the experiment on DLD1 [1], 0.918 ± 0.088 in the experiment on HCT116 and 1.004 ± 0.0085 in the experiment on SW480 [2]. Moreover, the entries for the “TCF/Wnt firefly luciferase reporter signal” value in the experiment with DLD1 [3] and with SW480 [4] were 1.03 ± 0.12 and 1.11 ± 0.021, respectively.
For `CC1=CC2C(C(C)C)CCC(C)(O)C2CC1` (stereo not given), in that order: 0.97 ± 0.036, 0.929 ± 0.011, 0.969 ± 0.013, 1.02 ± 0.11 and 0.957 ± 0.025.

The values are drawn from the supplement of paper PMC6522484.
